# An excerpt weighted towards active compounds, which were near 0.7% of everything screened.
# Vif-APOBEC3F blk: qHTS for Inhibitors of Vif-A3F Interactions: qHTS; HeLa A3F-eYFP + Vif (tagged APOBEC3F with the HIV-1 protein that degrades it), YFP fluorescence increase; Potency, µM (series often up to 46.1 µM), for the others: at the highest dose activity, negative = active; actives 0.2% (n = 390,000); AID 602313, 2012; also: % of control where 0% means no effect; nearly all actives have a fitted effect of over 65% in size
#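 HeLa cells stably expressing A3F-eYFP plus Vif, plated and incubated overnight at 37 deg C, then exposed to compounds overnight at 37 deg C. Blocked degradation read as raised yellow fluorescence (Ex 488/Em 500-530).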
# PINK1 modulator: A Quantitative High throughput Screen to Identify Chemical Modulators of PINK1 Expression; AID 624263, 2012; Potency, µM (top dose mostly 76.6 µM), for inactives: at the top dose activation (PINK1 increase), hits mostly activators; PINK1 immunofluorescence, high-content cytometry, 24 h; actives 0.2% (n = 410,000); active = well fitted activation curve with a large enough effect; inconclusive = small, poorly fitted or top-dose-only effect; cell line not stated here; also: % of control where 0% means no effect; nearly all actives have a fitted effect of over 65% in size
#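 A stable cell line was treated with compounds at 5 concentrations for 24 hours, with CCCP as control. PINK1 levels and mitochondrial localization were measured by immunofluorescence with mitochondrial, cell and nuclear markers after fixation, read by laser-scanning cytometry.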
# GLS inhibitor: qHTS for Inhibitors of Glutaminase (GLS). actives 0.21% (n = 410,000). GLS enzymatic activity, qHTS titration. Potency, µM (highest dose often 45.5 µM), inactives show at the highest dose activity change, negative = inhibition, hits mostly inhibitors. AID 624170, 2012; also: % is scaled to controls: 0 for no effect and ±100 for the full control effect
# Target sequence (O94925 whole entry, looked up): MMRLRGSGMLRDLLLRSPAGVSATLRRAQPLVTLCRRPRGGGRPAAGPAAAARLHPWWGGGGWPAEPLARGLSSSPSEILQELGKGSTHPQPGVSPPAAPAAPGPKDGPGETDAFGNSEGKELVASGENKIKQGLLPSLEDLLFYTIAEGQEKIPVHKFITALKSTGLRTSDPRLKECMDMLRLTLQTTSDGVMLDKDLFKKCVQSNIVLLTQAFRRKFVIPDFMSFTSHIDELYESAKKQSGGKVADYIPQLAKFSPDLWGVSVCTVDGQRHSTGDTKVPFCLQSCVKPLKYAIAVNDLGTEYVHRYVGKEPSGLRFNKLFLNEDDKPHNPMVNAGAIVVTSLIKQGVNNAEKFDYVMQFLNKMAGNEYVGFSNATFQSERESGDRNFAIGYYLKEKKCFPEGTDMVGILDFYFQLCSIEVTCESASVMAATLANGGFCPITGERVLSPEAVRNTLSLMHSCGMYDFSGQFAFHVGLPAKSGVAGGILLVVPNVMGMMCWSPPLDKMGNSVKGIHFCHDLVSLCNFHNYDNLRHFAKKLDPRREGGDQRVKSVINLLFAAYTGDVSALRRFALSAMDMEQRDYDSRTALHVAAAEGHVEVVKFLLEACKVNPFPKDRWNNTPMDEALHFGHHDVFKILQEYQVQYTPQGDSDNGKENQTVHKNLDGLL
#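 hKGA; 45 mM KH2PO4 pH 8.2 + 0.02% Tween-20; cpd via pin tool; 1 mM Gln soln; GluOx/HRP/Amplex Red; RT 30 min; fluor. t0 & final.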
# Epigenetic derep: Quantitative High-Throughput Screen for Regulators of Epigenetic Control; murine LDR cells, GFP reporter derepression, 30 h; Potency, µM (highest dose often 53.9 µM), for the others: at the highest dose GFP activation, hits mostly activators; actives 0.2% (n = 280,000); AID 1865, 2009; also: % of control where 0% means no effect; nearly all actives have a fitted effect of over 60% in size
#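 In this reporter-derepression format, murine cells bearing a silenced integrated CMV-GFP locus incubate with test compound (30 h, 37 C), then are washed and imaged; fluorescent objects of 20–120 um count as induced cells.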
# Vif-A3G inh: qHTS for Inhibitors of Vif-A3G Interactions: qHTS; AID 602310, 2012; actives 0.076% (n = 410,000); DNA dC->dU-editing enzyme APOBEC-3G (Homo sapiens), Q9HC16; Potency, µM (titrated, usually from 46.1 µM), for inactives: top-dose activity, negative = active, most hits filed as inhibitors; HeLa A3G-eYFP + Vif (tagged APOBEC3G with the HIV-1 protein that degrades it), YFP fluorescence, overnight; also: % is scaled to controls: 0 for no effect and ±100 for the full control effect; nearly all actives have a fitted effect of over 60% in size
#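 Read-out is eYFP fluorescence (Ex 488/Em 500-530) from Vif-expressing HeLa A3G-eYFP cells; more signal means A3G escaped Vif-mediated degradation. Cells plated overnight, compound pinned in, incubated overnight at 37 deg C.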
# Numbers without * were called inactive; i = inactive; ? = inconclusive; nt = not tested or not shown; ! = a repeat was not active; [ ] = another dose, or the depositor's remark. Unless noted, calls follow the shape of the dose curve; as a rule, active = well fitted curve in the direction sought with a large enough effect; inconclusive = small, poorly fitted or top-dose-only effect, or another doubt; inactive = no such curve, though single readings can be large; an effect the other way counts as inactive or inconclusive. Potency is read from the fitted curve at half-maximal effect.
SMILES,Vif-APOBEC3F blk,PINK1 modulator,GLS inhibitor,Epigenetic derep,Vif-A3G inh
CCNc1ncc2nc(-c3ccc(Cl)cc3)c(=O)n(-c3ccccc3)c2n1,nt,13µM*,nt,nt,nt
CCOC(=O)CC(=O)CSc1nc2ccc(C)cc2cc1C#N,0%,1%[38.3 µM],8%,0%,-1%
CC(C)(C)C(=O)c1sc2nc(-c3cccs3)cc(C(F)(F)F)c2c1N,2.8µM*,10%,1%,11µM*,?
O=[N+]([O-])c1ccc(N2CCN(Cc3ccccc3)CC2)c2c1no[n+]2[O-],?,1%,-6%,nt,7.9µM*
N#Cc1c(SCC(=O)Nc2ccc(Cl)cc2Cl)sc2c(O)cc(=O)[nH]c12,-2%,32µM*,1%,nt,-2%
Cc1ccc(CNC(=O)c2cccc3c2C(=O)c2ccc(N4CCCCC4)cc2S3(=O)=O)cc1,22µM*,1%,3%,nt,?
O=[N+]([O-])c1ccc(Sc2cccc[n+]2[O-])c2nonc12,i,9%,11µM*,?,?
COc1ccc(-c2csc(NC(=O)c3ccccc3NS(=O)(=O)c3ccc(C)cc3)n2)cc1,-2%,14µM*,15%,0%,-19%
COc1ccc2c(N)c(C(=O)NN)[nH]c2c1,-7%,7%,13µM*,0%,-4%
CC(=O)Nc1ccccc1-c1nc(CNC(=O)c2ccc(C)cc2)c(C)o1,nt,0%,nt,nt,nt
CCOc1cc(N2CCOCC2)c(OCC)cc1NC(=O)c1cccc(N(C)C)c1,-1%,4%,1%,-1%,2%
Cc1cc(NS(=O)(=O)c2ccc(NC(=O)/C=C/c3ccc(C)o3)cc2)nc(C)n1,-10%,-3%,10µM*,0%,1%
CCN1C(=O)/C(=C/c2ccc(N3CCCC3)cc2)NC1=S,25µM*,14%,-1%,?,8.9µM*
COc1cc(N=c2ssnc2Cl)c(OC)cc1Cl,-8%,2%,16µM*!,12%,-10%
OCC1(O)OC[C@@H](O)[C@H](O)[C@@H]1O (stereo partly drawn),nt,nt,-6%,nt,nt
Oc1c(C=NCc2ccc(F)cc2)[nH]c2ccc(Br)c(Cl)c12,nt,nt,nt,-1%,nt
Cc1ccc(CNc2nc3ccc(Cl)cc3n3nnnc23)cc1,7.1µM*,-1%,0%,?,3%
CCN(CC)c1ccc(NC(=S)NC(=O)c2ccco2)cc1,?,2%,10µM*,3%,0%
CCOc1cc(CNc2ccc(N3CCOCC3)cc2)cc(Br)c1OCC,7%,14%,13µM*,0%,-13%
COc1ccnc(CSC(N)=Nc2ccccc2OC)c1,7%,-1%,1%,3.5µM*,4%
COCCn1c(=O)[nH]c2cc(C(=O)Nc3ccc(OC)cc3)ccc2c1=O,-2%,-1%,1%,-1%,3%
COCC1CCCN(Cc2ccc3c(c2)CN(C(=O)c2cnn(C(C)C)c2)CCO3)C1 (stereo not drawn),nt,0%,nt,nt,nt
COc1cc(=O)n2c(c1C(=O)NCc1ccco1)CCN(Cc1ccc3ccccc3c1)CC2,nt,2%,nt,nt,nt
Cc1cc(N2CCCC2)ccc1/C=C1/C(=O)N(C)C(=S)N1C,11µM*,17%,-6%,?,?
Cc1cnc(SCc2ccccn2)nc1C1CCCN(C(=O)c2ccc(-c3ccccc3F)cc2)C1 (stereo not drawn),nt,-1%,nt,nt,nt
SMILES,Vif-APOBEC3F blk,PINK1 modulator,GLS inhibitor,Epigenetic derep,Vif-A3G inh
COc1ccccc1C(=O)N[C@@H]1c2ccccc2C2(CCN(Cc3ccc4c(c3)OCO4)CC2)[C@H]1O,nt,0%,nt,nt,nt
Cc1ccc(Cl)c2c(N=Nc3ccccc3)c(O)[nH]c12,8.9µM*,?,2%,nt,-13%
CSc1nc(SCC(=O)O)c2sc3nc(-c4ccccc4)c4c(c3c2n1)CCC4,1%,0%,14µM*,0%,-1%
COc1ccc2[nH]c(=O)c(C(=O)O)cc2c1,?,2%,-4%,1%,1%
Nc1ccc(OC(=O)Nc2ccc(O)cc2)cc1,7%,1%,14µM*,3%,-3%
COCCCNc1ncnc2sc(C(=O)N3CCCCC3)c(C)c12,nt,-1%,nt,nt,nt
O=C(NCC1CCCO1)c1cccc2c1C(=O)c1ccc(N3CCC(Cc4ccccc4)CC3)cc1S2(=O)=O (stereo not drawn),25µM*,-1%,0%,nt,?
COc1cccc2cc(-c3nc4ccc(C)cc4[nH]3)c(=O)oc12,-4%,4%,-2%,1%,1%
Cc1ncc2c(c1CNC(=O)c1ccc3c(c1)OCO3)CCN(C(=O)/C=C/c1ccccc1Cl)C2,nt,-1%,nt,nt,nt
C1=C(c2ccc3c(c2)CN(Cc2cccn2-c2ncccn2)CCO3)Cc2ccccc21,nt,0%,nt,nt,nt
CC(=O)c1cccc(OCC(=O)N(C)CC(=O)NCc2ccco2)c1,-8%,-1%,13µM*,nt,-4%
Nc1ccc(O)c([N+](=O)[O-])c1,-2%,2%,40µM*!,nt,1%
CCCCn1c(N)c(N(Cc2ccccc2OC)C(=O)c2ccc([N+](=O)[O-])s2)c(=O)[nH]c1=O,13µM*,-4%,0%,nt,?
CN(C)c1ccc(/C=C/c2cccc3cc4ccccc4nc23)cc1,nt,-1%,nt,nt,?
O=C(N/N=C/c1ccc([N+](=O)[O-])o1)c1cc2ccccc2o1,-12%,1%,-7%,0%,?
Cc1ccc(-c2cn3nc(-c4ccccc4)c(-c4ccccc4)nc3n2)cc1,4.5µM*,-1%,-4%,0%,-18%
O=C(Nc1cccc(Cl)c1)c1c(NC(=O)C(F)(F)F)sc2c1CCCC2,5%,40µM*,16%,-2%,-4%
Cc1cccn2c(=O)c3cc(C#N)c(=NC(=O)c4cccs4)n(CCCOC(C)C)c3nc12,25µM*,1%,0%,?,-8%
